PNC assembly inh: perinucleolar compartment assembly inhibition | AID 2417 | activity change (PNC), negative = inhibition, % at 10 µM | PC3M PTB-GFP, PNC prevalence imaging, 16 h; hits give low values | 3.1% of 140,000 active;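 active means readout at or below -70, meaning at least 70% loss of cells showing the perinucleolar compartment, a nuclear body marking cancer cells; inconclusive means readout between -30 and a set limit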;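 further: plate controls were DMSO wells for no effect and camptothecin positive control wells for full effect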
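PC3M cells stably expressing PTB-GFP, 750–1000 cells/well, treated 16 h at 37 °C with compound (23 nl of library stock), in duplicate. After paraformaldehyde fixation and Hoechst stain, imaged at 20x; PNC prevalence scored by image analysis.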
IMPase cell inh: membrane-permeable compound that blocks inositol monophosphatase | AID 901 | 120,000 tested, under 10 active | CHO-M1 cells, IP1 accumulation, HTRF TR-FRET ratio | inhibition (IP1 accumulation), % at 46.1 µM; active means well fitted curve in the direction sought with a large enough effect in the signal ratio, not every such curve was filed as active; inconclusive means small, poorly fitted or top-dose-only effect, or a change in a side signal; inactive means no such curve, though single readings can be large or run the other way; the % refers to the signal ratio;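 further: cells stimulated with carbachol in lithium chloride buffer; plate controls were DMSO basal wells for no effect and reference inhibitor wells for full effect; higher means more IMPase inhibition seen as more IP1 and lower FRET ratio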
Target sequence (P97697 whole entry, looked up): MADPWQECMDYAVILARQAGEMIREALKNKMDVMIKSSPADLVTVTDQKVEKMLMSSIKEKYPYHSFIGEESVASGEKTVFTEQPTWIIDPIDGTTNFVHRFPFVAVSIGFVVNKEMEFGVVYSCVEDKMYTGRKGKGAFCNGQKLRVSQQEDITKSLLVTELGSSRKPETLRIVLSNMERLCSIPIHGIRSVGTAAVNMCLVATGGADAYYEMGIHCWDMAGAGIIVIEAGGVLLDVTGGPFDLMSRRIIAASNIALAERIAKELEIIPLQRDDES
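Seeded CHO-M1 cells were dosed with compound at up to 46 uM, stimulated with carbachol for 30 min, then lysed in IP-One detection reagents. Higher IP1 lowers the TR-FRET signal.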
15-hLO-2 inh: inhibitors of human 15-lipoxygenase 2 (ALOX15B) | O15296 | purified 15hLO-2, xylenol orange hydroperoxide absorbance | Potency, µM (top dose mostly 57.1 µM), for inactives: at the top dose activity change, negative = inhibition, usual class: inhibitors | 0.56% of 110,000 active | AID 881; further: potency means the concentration at half of the fitted maximal effect; nearly all actives have a fitted effect of over 60% in size
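Read-out: hydroperoxide product oxidises ferrous iron, measured as xylenol orange complex via the 573-to-405 nm absorbance ratio after 30 min. Reaction: 50 nM enzyme, 15 min compound preincubation, 45 uM arachidonic acid, 90 min RT, Hepes pH 7.5 with Triton X-100.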
12-hLO inh: inhibitors of human 12-lipoxygenase (ALOX12) | P18054 | purified 12-hLO, xylenol orange hydroperoxide absorbance | Potency, µM (top dose mostly 57.1 µM), for the others: top-dose activity change, negative = inhibition, usual class: inhibitors | 0.12% of 150,000 active; further: potency means the concentration at half of the fitted maximal effect; nearly all actives have a fitted effect of over 55% in size
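150 nM 12hLO, 25 mM Hepes pH 7.0 + 0.01% Triton X-100; cpd preinc 15 min RT; 40 uM arachidonic acid, 30 min RT; Fe-XO 30 min; A573/A405 ratio as read-out.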
Starred values were filed as active, the others as inactive; u = inconclusive; x = no result shown; [ ] = dose if it differs, or a comment. Rows were chosen to be rich in hits. Some 3% of all compounds tested hit in one or more screens of this group. Unless noted, the call rests on the fitted dose curve; in most records, active means well fitted curve in the direction sought with a large enough effect; inconclusive means small, poorly fitted or top-dose-only effect, or another doubt; inactive means no such curve, though single readings can be large; an effect the other way counts as inactive or inconclusive. Unless noted, on the % scale 0 is the no-effect control and ±100 the full control effect.

SMILES	PNC assembly inh	IMPase cell inh	15-hLO-2 inh	12-hLO inh
CNC(=O)NC(=O)C(C)OC(=O)c1cc2c(s1)CCCCC2 (configuration not stated)	u	-5	x	-2%
CCNC(=O)[C@H]1O[C@H](n2cnc3c(N)nc(NCCc4ccc(CCC(=O)O)cc4)nc32)[C@@H](O)[C@@H]1O	x	-1	9%	-1%
CCC(C)CCCCC(=O)N[C@@H](CCN)C(=O)N[C@H](C(=O)N[C@@H](CCN)C(=O)N[C@H]1CCNC(=O)C([C@@H](C)O)NC(=O)[C@@H](CCN)NC(=O)[C@H](CCN)NC(=O)[C@H](CC(C)C)NC(=O)[C@@H](CC(C)C)NC(=O)[C@H](CCN)NC1=O)[C@@H](C)O (some centres not stated)	x	x	117%[0.0915 µM]	-13%[0.00818 µM]
COC(=O)c1cn(C)c2ccc(S(=O)(=O)N3CCCC3)cc2c1=O	-109*	-9	-16%	-3%
COc1ccc(-c2coc3cc4oc(=O)c5ccccc5c4cc23)cc1F	-81*	0	x	3%
CC1CCC/C(=N/NC(=O)c2ccccc2-n2cccc2)C1 (configuration not stated)	-109*	x	x	3%
COc1ccc(NC(=O)CSc2ccccc2)c(OC)c1	-81*	5	x	6%
O=C(Nc1c2c(nc3ccccc13)CCCC2)c1ccccc1F	-119*	-3	x	1%
CCOc1ccc(C(=O)Nc2ccc3c(c2)OCCO3)cc1Br	x	-6	x	x
Cc1[nH]c(C)c(Cl)c(=O)c1Cl	x	x	8%	-2%
CN(CCO)c1nc(N)c2c(N)nc3c(c2c1C#N)CC(=O)N3C1CCCC1	45	10	x	-5%
COc1ccc(CNC(=O)C(=O)NCC2OCCN2S(=O)(=O)c2cccs2)cc1 (configuration not stated)	u	x	x	-2%
CC(C)c1nnc(NC(=O)C2CCCCC2)s1	-118*	-15	x	3%
Nc1ccn([C@@H]2O[C@@H](CO)[C@@H](O)[C@H]2O)c(=O)n1	x	1	6%	-2%
COc1ccc(CNc2nc(NCc3ccc(OC)c(OC)c3)n(C(=O)c3cccs3)n2)cc1OC	26	u	26%	-12%
O=C(Nc1c(Cl)cc(Cl)cc1-c1nc2ccccc2s1)c1ccc(Br)o1	u	-11	-10%	-7%
CN(C)c1ccc2c(c1)OC(N)=C(C#N)C2c1cccc(F)c1 (configuration not stated)	-85*	18	-15%	-7%
O=C(CSc1nn(-c2ccccc2)c(=S)s1)NC1CCS(=O)(=O)C1 (configuration not stated)	50	3	x	-2%
Cc1ccc(SC(=O)COc2ccccc2C)cc1	-112*	2	-14%	-3%
Cc1ccc(-n2c(SCC(=O)OC(C)C)nnc2-c2ccncc2)cc1	-100*	-7	x	1%
CCCCSc1nc2[nH]ncc2c(=O)[nH]1	u	x	x	-2%
CCC(CC)c1nnc(NC(=O)[C@@H](NC(=O)c2cccc(C)c2)C(C)C)s1	-97*	7	x	0%
CCn1cnc2scc(-c3ccccc3)c2c1=O	-107*	11	1%	2%
CNC(=O)c1ccc(OCc2ccccc2)c(OC)c1	-107*	5	3%	3%
CCCn1c(-c2ccc(F)cc2)nc2c(NC(C)CCCN(CC)CC)nc(C)nc21 (configuration not stated)	x	x	46%	7%
SMILES	PNC assembly inh	IMPase cell inh	15-hLO-2 inh	12-hLO inh
C=CCn1c(SCC(=O)Nc2sc3c(c2C#N)CCC3)nnc1C1COc2ccccc2O1 (configuration not stated)	u	0	-15%	1%
Cc1[nH][nH]c(=O)c1C(c1ccc(-c2ccc(Cl)cc2Cl)o1)c1c(C)[nH][nH]c1=O	13	-5	5%	-13%
CCCC(=O)Nc1cccc(-c2nc3ccccc3o2)c1	-107*	2	-4%	1%
CC1(C(=O)N(CC(=O)NC2CCCC2)Cc2ccco2)CC(=O)N=C2C=CC=CN21 (configuration not stated)	11	-5	-1%	3%
CCCC[C@@H]1C[C@H]1C(NC(=O)c1ccccc1)c1ccc(C(F)(F)F)cc1 (some centres not stated)	x	x	17%	-3%
O=C(COC(=O)Cn1cnc2ccccc21)NCCc1ccccc1	-83*	1	-6%	-1%
CCCC/C(O)=C1\C(=O)CC(C)(C)CC1=Nc1ccccc1OC	-28	6	-7%	-1%
Cc1nc2c(c(C)c1C#N)C(=O)c1ccccc1-2	-96*	x	x	0%
O=C(NC(=S)Nc1ccccn1)c1ccc([N+](=O)[O-])cc1	-85*	x	x	2%
Cc1ccc(/C=C/C(=O)N2CCN(c3cccc(C(F)(F)F)c3)CC2)cc1	-14	4	x	-1%
Cn1c(=O)[nH]c(Nc2ccc(F)cc2)c([N+](=O)[O-])c1=O	-109*	x	x	1%
CCOC(=O)Cn1c(=O)oc2cc(S(=O)(=O)Nc3cc(Cl)ccc3OC)ccc21	-97*	8	2%	-14%
COCC(=O)N1CCC2(CC1)CN(C(=O)Nc1ccc(OC)cc1)C2	x	x	1%	0%
CC1(O)CC2C(CC1O)C2(C)C (configuration not stated)	x	x	-5%	1%
O=C1CCCCCC1C1(O)C(=O)Nc2ccc(Br)cc21 (configuration not stated)	45	-2	-2%	-1%
O=C(Nc1ccc(S(=O)(=O)N2CCCC2)cc1)C1COc2ccccc2O1 (configuration not stated)	-90*	-5	x	-1%
CS(=O)(=O)N1CCCC(c2nc(-c3ccc(S(=O)(=O)NCc4ccccc4)cc3)no2)C1 (configuration not stated)	-1	7	-2%	-6%
Cc1ccc(/C=C/C(=O)O)cc1S(=O)(=O)N(CCO)CCO	-103*	x	x	4%
Cc1cccc(NC(=S)N(CCN(C)C)Cc2cc3cccc(C)c3[nH]c2=O)c1	-100*	-3	x	-2%
CC1(C)CC(Nc2ccc(Nc3ccccc3)cc2)CC(C)(C)N1	x	x	4µM*	u
Cc1cnc(NC(=O)CSc2nnc(COc3c(C)cccc3C)o2)s1	-119*	6	x	5%
COc1ccc(NC(=O)N2CCCC2)cc1OC	-109*	5	22%	-4%
Cc1ccc(CSCCNC(=O)c2cccc([N+](=O)[O-])c2)cc1	u	x	x	-5%
Cc1cc(O)ccc1NC(=O)CCN1C(=O)c2ccc([N+](=O)[O-])cc2C1=O	-98*	x	x	-1%
NC(N)=NC[C@@H]1COC2(CCCCC2)O1	x	-3[20.6 µM]	8%[25.6 µM]	2%[25.6 µM]
SMILES	PNC assembly inh	IMPase cell inh	15-hLO-2 inh	12-hLO inh
CCOC(=O)N1CCN(C(=O)c2cc(-c3ccc(OCC)cc3)nc3ccccc23)CC1	-95*	5	1%	-12%
Cc1cc(C(F)(F)F)nn1Cc1n[nH]c(=S)n1Cc1ccccc1	-100*	4	x	-7%
O=C(Nc1nccs1)c1ccc(Br)o1	-100*	-4	x	4%
CCOC(=O)c1cc(NC(=O)Nc2ccccc2OC)c(C)nc1C	-81*	4	2%	2%
CCC(C)N(C)Cc1cccc(C2(O)CCN(S(=O)(=O)c3ccc(F)c(C)c3)CC2)c1 (configuration not stated)	-113*	x	x	1%
COc1ccc(/C=C(\C#N)c2nc3ccccc3c(=O)[nH]2)cc1OC	x	17	x	x
CN=C(NC1CCCCC1)c1ccc(Cl)cc1	-103*	x	x	8%
N#CC1=C2SCN(c3ccccc3)CN2C(=O)CC1c1cccs1 (configuration not stated)	-3	-14	13µM*	u
CCCCOc1ccc(N2C(=O)CC(NCCc3ccc(S(N)(=O)=O)cc3)C2=O)cc1 (configuration not stated)	-82*	4	-8%	2%
O=C1CC(c2ccccc2)Cc2nc3ncnn3cc21 (configuration not stated)	25	0	-12%	-2%

Source: PubChem BioAssay
